Assay results: the supplement of paper PMC3334620
The full ranking holds about 33,000 sequences; the median of “E-score (-0.5 to 0.5)” is about -0.0059, and the highest 2% start at about 0.26. Only a selection was taken, and the highest values are over-represented in it overall.

target: T1, Cin5 (UniProt P40917); experiment: PBM E-score (8-mer binding enrichment) (E-score (-0.5 to 0.5)); higher = stronger / more preferred TF binding; settings: protein concentration: 100 nM; construct: GST-full length
T1 sequence: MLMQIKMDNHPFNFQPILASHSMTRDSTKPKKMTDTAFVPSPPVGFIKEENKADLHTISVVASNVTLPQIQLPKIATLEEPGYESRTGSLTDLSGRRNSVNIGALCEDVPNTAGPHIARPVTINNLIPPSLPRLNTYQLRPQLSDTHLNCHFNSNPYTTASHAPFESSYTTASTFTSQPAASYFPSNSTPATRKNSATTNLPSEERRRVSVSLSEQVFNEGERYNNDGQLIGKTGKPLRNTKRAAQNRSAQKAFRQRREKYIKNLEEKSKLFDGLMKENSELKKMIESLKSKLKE
Outline: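 Yeast transcription factors carrying a GST tag, as full-length proteins or DNA-binding domains, were produced by PURExpress in vitro transcription/translation. About 100-200 nM protein was applied to universal all-10-mer Agilent arrays, double-stranded by primer extension on fresh or once-stripped slides. Bound protein was detected with fluorescent anti-GST, and scans were normalised with masliner. The Universal PBM Analysis Suite gave each ungapped eight-base word, pooled with its reverse complement, an E-score, a modified Wilcoxon-Mann-Whitney statistic.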

| Sequence | PBM E-score |
| --- | --- |
| ACTCAGAC | -0.0116 |
| ACCAATAT | 0.323 |
| CTGTGATA | 0.0273 |
| ACCGTACA | -0.108 |
| AGTCTGGA | 0.041 |
| AGACAGAC | 0.192 |
| GAAAGAAA | 0.283 |
| CACCAGTG | -0.0701 |
| CAAATTAA | 0.191 |
| ACCATTGC | 0.0233 |
| CCCCATAA | 0.00568 |
| ATAATAAG | 0.225 |
| CTACAATA | 0.137 |
| ATAAGACA | 0.105 |
| AACACTGT | -0.0444 |
| CCGCGGAA | 0.272 |
| AATAATTG | 0.0887 |
| CGATTACG | 0.389 |
| ATGTCATC | 0.142 |
| CCGAAAGC | -0.328 |
| CTAATTTA | 0.158 |
| ATAATACA | 0.35 |
| AGGACCCG | -0.169 |
| AAGCCGCG | -0.0409 |
| CGATGTAA | 0.102 |

| Sequence | PBM E-score |
| --- | --- |
| ATATATAC | 0.316 |
| GATTTCGA | 0.11 |
| AATGTCAA | 0.176 |
| AGAACAAA | 0.194 |
| CTAAATAC | 0.085 |
| CAGGAGGA | -0.315 |
| GTAATAAA | 0.2 |
| CTTATTTA | 0.164 |
| AAATTACA | 0.248 |
| CATCCCTA | 0.122 |
| CTGGAGAA | -0.202 |
| CTTTAGCC | 0.0446 |
| AGATTAGA | -0.0761 |
| GGGTTGAA | -0.0789 |
| GTAGAATA | 0.194 |
| GTTGCTTA | 0.338 |
| CAACTATC | 0.0334 |
| ATAACATC | 0.189 |
| ACATCAGC | 0.0733 |
| ATAAATTG | 0.272 |
| AATGCAAC | 0.0401 |
| AGGTATAT | 0.193 |
| GGACTTAA | -0.15 |
| ACGATTAA | 0.0274 |
| CGGGCCTA | -0.236 |

| Sequence | PBM E-score |
| --- | --- |
| GTCAGCCA | 0.07 |
| GATTATGA | 0.291 |
| GAAAAATA | 0.158 |
| CGTCCTCC | -0.139 |
| TCAATGAA | 0.159 |
| ATATTACG | 0.376 |
| CATACGTA | 0.242 |
| AAACCGCA | -0.142 |
| AGGACCGG | -0.294 |
| ACTCGCGA | 0.214 |
| CCTAATCG | 0.155 |
| CCCTAATC | 0.0683 |
| ATACAGGG | 0.121 |
| CCCGTTCA | -0.0227 |
| CTGCTATA | 0.117 |
| CACGGGAC | -0.118 |
| ATGCTTGG | -0.0358 |
| TAAGAACA | 0.29 |
| ATCAATTC | 0.044 |
| ATAATATG | 0.289 |
| TCATTACA | 0.164 |
| ATATTAAT | 0.362 |
| ATATATAA | 0.335 |
| AAGAGCCG | -0.187 |
| GAACGTCA | -0.161 |

| Sequence | PBM E-score |
| --- | --- |
| CAGACTAG | -0.237 |
| AAGAGAAT | 0.261 |
| ATACCATA | 0.259 |
| CTTTCGCC | -0.0892 |
| ACATTATG | 0.106 |
| GCCGCTAC | -0.0553 |
| CGGTTCTC | -0.217 |
| CATGACAA | 0.0097 |
| AATTAGTA | 0.308 |
| ACATTAAA | 0.152 |
| GAATGTAA | 0.241 |
| AGATCACT | 0.112 |
| AACAAAAA | 0.209 |
| ACATAAGG | 0.194 |
| GCCAATTA | 0.155 |
| ATTACGGC | 0.181 |
| AAAATGGA | 0.29 |
| GCACTACC | -0.00786 |
| CTATAAGA | 0.0762 |
| ACACATAA | 0.274 |
| ACACGCCT | -0.127 |
| CGTAATAG | 0.223 |
| TCATAAGA | 0.0448 |
| CCGCCGAC | -0.119 |
| AGTTGAAT | 0.259 |

| Sequence | PBM E-score |
| --- | --- |
| CCATAAGC | 0.215 |
| CCACAACG | -0.153 |
| ATCCTCTG | 0.0169 |
| ATGACGCA | 0.195 |
| TATGGGGA | 0.27 |
| GACCGCCC | -0.161 |
| ATGATTTG | 0.123 |
| GTTAGTAA | 0.111 |
| GACCGGAA | -0.0318 |
| GTTAGTTA | 0.225 |
| CACGTGGG | -0.172 |
| ACTATTAA | 0.162 |
| AAACATGC | 0.0556 |
| AAGGTCGA | 0.146 |
| CATTTCGC | 0.111 |
| ATATGATC | 0.258 |
| ACCACCTG | -0.0268 |
| GCCTCCTA | -0.264 |
| AGTACGAG | 0.0932 |
| CTATATTC | 0.0546 |
| CCTAATCC | 0.029 |
| AATCCCGA | 0.26 |
| ATGATTAC | 0.362 |
| CTTACGAC | 0.103 |
| GCAAGGAA | -0.0209 |

| Sequence | PBM E-score |
| --- | --- |
| ATCACCTG | 0.148 |
| CAACACTC | 0.105 |
| CGTGTTGC | -0.119 |
| ATTTCCCC | 0.0813 |
| GACATTAA | 0.0285 |
| TCTGGGCA | -0.124 |
| TCCACTAA | 0.0246 |
| CGTAAGCC | 0.39 |
| ATACTTCG | 0.129 |
| TACGTATA | 0.167 |
| AATATCGG | 0.179 |
| AACAGACA | 0.32 |
| TAAGGCAA | 0.0779 |
| GGTATTAC | 0.271 |
| GCGATCTA | 0.068 |
| GTAACGGA | 0.252 |
| TAACCGGA | 0.106 |
| ATAGCTAA | 0.0506 |
| AGCTGATA | 0.0998 |
| GATGGTAA | -0.0229 |
| AGGTAAGG | 0.0286 |
| CAATCATA | 0.201 |
| ATATCATA | 0.288 |
| CTTTTGGA | -0.0744 |
| ACTACCCG | -0.0362 |

| Sequence | PBM E-score |
| --- | --- |
| ATAGTAAA | 0.198 |
| AATCATCA | 0.229 |
| CCACTAAC | 0.0063 |
| GTAAAGTA | 0.305 |
| AATGATTC | 0.161 |
| GTTCAGTA | 0.0391 |
| CCCACGTA | -0.0439 |
| CGCAGCGC | -0.138 |
| ATGCTATC | -0.00354 |
| CATCCACG | 0.0707 |
| ACACGTTG | -0.238 |
| ATTATGCC | 0.15 |
| ACGTAATG | 0.334 |
| CTTATCAC | 0.0488 |
| CTCGACCC | -0.157 |
| AACAAAAT | 0.269 |
| AGATTGAA | 0.0552 |
| CTTAAGAA | 0.0235 |
| CGGAACAA | 0.302 |
| AAATAACA | 0.171 |
| ACTAAGAT | 0.2 |
| AAGATTAC | 0.255 |
| ATCATAAG | 0.204 |
| AATACAAA | 0.342 |
